High-throughput results as filed in PubChem.
JMJD2A Tudor inh = JMJD2A Tudor domain (human) inhibition | O75164 | 4.4% of 390,000 active | AlphaScreen JMJD2A-Tudor / H3K4me3 peptide binding | Potency, µM (highest dose often 114 µM), for the others: at the highest dose activity change, negative = inhibition, usual class: inhibitors; note: % is set by controls: 0 for no effect and ±100 for the full control effect; nearly all actives have a fitted effect of over 50% in size
L3MBTL1 inh = blocks human L3MBTL1; Q9Y468; AlphaScreen L3MBTL1–H3K9me1 peptide binding; Potency, µM (doses to about 57.1 µM), for inactives: top-dose activity, negative = inhibition, hits mostly inhibitors; 0.66% of 230,000 active; AID 485360; note: % is set by controls: 0 for no effect and ±100 for the full control effect; nearly all actives have a fitted effect of over 60% in size
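Read-out is AlphaScreen signal from streptavidin donor and nickel chelate acceptor beads (10 ug/mL final each) bridging L3MBTL1 (50 nM) and biotinylated K9-monomethylated H3(1-15) peptide (75 nM), after 30 min compound exposure at room temperature.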
BAZ2B block = BAZ2B (human) inhibition; Q9UIF8; AlphaScreen BAZ2B-H3K14Ac peptide displacement; Potency, µM (series often up to 114 µM), without a hit: at the highest dose activity change, negative = inhibition, usual class: inhibitors; 4.4% of 360,000 active; AID 504333; note: % is set by controls: 0 for no effect and ±100 for the full control effect; nearly all actives have a fitted effect of over 60% in size
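Inhibition is scored as reduced AlphaScreen emission. The BAZ2B/b-H3(5-23)K14Ac complex (50 nM each) in PBS pH 7.4, 0.01% Tween-20 meets compound (up to 110 uM) for 30 min at RT before bead addition.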
G9a block = G9a (human) methyltransferase inhibition; Potency, µM (series often up to 102 µM), without a hit: top-dose activity, negative = inhibition, usual class: inhibitors; G9a H3K9 monomethylation, AlphaScreen, 2 h; AID 504332; 8.8% of 350,000 active; note: % is set by controls: 0 for no effect and ±100 for the full control effect; nearly all actives have a fitted effect of over 75% in size
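Methyltransferase reactions run at room temperature for 2 h (20 nM enzyme, 500 nM biotin-H3K9 peptide, 20 uM SAM) after a 15 min compound preincubation; product detected by AlphaScreen beads and anti-H3K9me1 antibody.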
HP1b chromo inh = inhibitors of HP1-beta chromodomain binding to methylated histone tails | P83916 | AlphaScreen HP1-beta / biotin-H3K9me3 peptide binding | Potency, µM (series often up to 114 µM), for the others: at the highest dose activity change, negative = inhibition, most hits filed as inhibitors | 0.56% of 390,000 active | AID 540317; note: nearly all actives have a fitted effect of over 70% in size
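AlphaScreen: HP1-beta (50 nM) preformed 30 min with biotin-H3(1-18)K9me3 peptide (50 nM) in PBS pH 7.4, 0.01% Tween-20. Compound added for 30 min at RT, then streptavidin donor/nickel chelate acceptor beads (10 ug/mL) for 30 min.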
Starred values were filed as active, the others as inactive; ? = inconclusive; / = no result shown; ! = a repeat was not active; [ ] = remark or other dose. Shown are actives, neighbours in structure and some others; about 11% of the full set was active somewhere. Calls come from the whole dose curve; as a rule, active = well fitted inhibition curve with a large enough effect; inconclusive = small, poorly fitted or top-dose-only effect; inactive = no such curve, though single readings can be large or run the other way. Potency is the fitted concentration of half-maximal effect.

SMILES	JMJD2A Tudor inh	L3MBTL1 inh	BAZ2B block	G9a block	HP1b chromo inh
Cc1c(Br)c(O)c(Br)c(O)c1/C=N/n1c(-c2ccccc2)n[nH]c1=S	25.1µM*	/	-38.2%	0.794µM*	?
CC1=C(C#N)C(=O)NC(=O)/C1=C/c1ccc(-c2ccc(S(N)(=O)=O)cc2)o1	70.8µM*	?	44.7µM*	8.91µM*	?
O=C1C=CC(=O)N1c1ccc2ccccc2c1	17.8µM*	/	/	/	?
CCC(=O)/C=C1/Sc2ccc(OC)cc2N1CCO	?	-6.1%	-1.3%	1.3%	-21.0%
CN1C(C(=O)c2ccccc2)=C(NC(=O)c2ccccc2Br)c2ccccc2S1(=O)=O	-23.6%	/	?	?	25.1%
O=C(NCCN1CCN(Cc2ccccc2)CC1)C1c2ccccc2C(=O)N2CCc3ccccc3C12 (configuration not stated)	1.6%	-0.1%	4.5%[57.1 µM]	2.6%	24.9%
C=CCn1c(SCC(=O)Nc2ccc(C)cc2C)nnc1-c1cccnc1	-4.9%	/	-0.1%	9.0%	43.6%
CN(NC(=O)/C=C/C(=O)O)c1ncc(C(F)(F)F)cc1Cl	-16.0%	-19.2%	?	6.31µM*	37.5%
Cc1ccc(S(=O)(=O)c2c(C)cc(C)[nH]c2=O)cc1	-1.1%	/	-3.4%	-2.8%	22.4%
COc1ccc(OC)c(C(=O)NC(CC(N)=O)c2ccc(N3CCN(c4ccccn4)CC3)c([N+](=O)[O-])c2)c1 (configuration not stated)	-32.9%	-9.4%	?	79.4µM*	16.5%
O=C(Nc1ccc(Cl)cc1)C1C2C=CC3(O2)C1C(=O)N(CCCN1CCCCC1)C3C(=O)NC1CCCCC1 (configuration not stated)	-5.0%	/	1.1%	50.1µM*	11.3%
Cc1ccc(CN(Cc2ccccc2)C(=S)NCC(=O)NCc2cccnc2)o1	?	13.4%	-24.7%	28.2µM*	1.4%
COc1ccc(C2C=C(c3cccs3)Nc3nc(CCCO)nn32)cc1 (configuration not stated)	/	-6.2%	?	39.8µM*	/
COc1ccc(CCNC(=O)CCCn2c(=O)c3ccccc3n(CC(=O)Nc3ccccc3C)c2=O)cc1OC	-12.6%	/	2.6%	0.6%[59 µM]	7.1%
CCOc1ccc(-c2csc(C3COc4ccccc4O3)n2)cc1 (configuration not stated)	6.3%	/	/	/	25.8%
CN(Cc1cccnc1)C(=O)Cc1ccc(NS(=O)(=O)c2cccc(C(F)(F)F)c2)cc1	-5.7%	/	6.1%	-5.0%	30.9%
O=C(/C=C/c1ccco1)N1CCN(S(=O)(=O)c2cccc([N+](=O)[O-])c2)CC1	-29.3%	-1.4%	/	/	?
COc1ccc(-c2nsc(NC(=O)c3ccccc3Br)n2)cc1	-0.9%	/	-2.1%	-1.0%[59 µM]	59.9%
COC(=O)[C@@]1(Cc2ccc(OC)cc2)[C@H]2c3cc(C(=O)N(C)C)n(CCSCCO)c3C[C@H]2CN1C(=O)c1ccccc1	-25.5%	-8.1%	?	56.2µM*	18.3%
CC(C)OCCCNc1ncc2c(n1)CC(c1cccs1)CC2=O (configuration not stated)	-8.3%	-2.2%	-10.6%	?	24.2%
Cn1c(=O)c2c(nc(NCc3ccccc3)n2Cc2ccc(Cl)c(Cl)c2)n(C)c1=O	-23.5%	/	-27.7%	-40.7%[59 µM]	3.9%
Cc1cc(Sc2nc(N)ncc2[N+](=O)[O-])ncn1	1.3%	0.1%	?	31.6µM*	33.3%
Cc1cccc(/C=C/C(=O)c2cc(Br)ccc(=O)c2O)c1	?	/	44.7µM*	?	?
Cc1cc(C)c(C)c(OCCCN(C)C)c1	20µM*	-9.4%	-37.7%	?	?
CCCCCOc1ccc(C2C(C(=O)c3ccc(C)o3)=C(O)C(=O)N2c2cc(C)on2)cc1 (configuration not stated)	?	/	-20.1%	44.7µM*	16.0%
[O-]/C(=C(\C(=S)Nc1ccc(Cl)cc1)[n+]1ccccc1)c1ccc(OC(F)F)cc1	?	-11.7%	?	11.2µM*	-17.6%
CC(NS(C)(=O)=O)C(c1cccs1)N1CCN(c2ccccc2)CC1 (configuration not stated)	-11.6%	22.3%	-6.0%	20.2%[59 µM]	16.4%
Oc1ccccc1-c1nc(/C=C/c2ccccc2Cl)nn1-c1ccccc1	41.8%	/	10.0%	63.8%[59 µM]	78.9%
CCN(CC)CCOc1ccccc1OC	1.26µM*	/	-35.0%	22.4µM*!	?
